# According to ChEMBL document CHEMBL4513216, “Probing the Open Global Health Chemical Diversity Library for Multistage-Active Starting Points for Next-Generation Antimalarials” (ACS Infect Dis, 2020):
# In all, about 69,000 compounds went through this assay and about 8,600 (12%) showed an effect of 50% or more. The list comes from a sample in which strong results are over-represented; it also holds similar structures and randomly drawn compounds.
# System: Plasmodium berghei
# Experiment: Screen against P. berghei liver stage (PbLuc), transformed with Luciferase, at 10uM
# Type: functional, HepG2
# Settings: tested at 10 uM
row,SMILES,INHIBITION [%]
1,CCOC(=O)CNC(=O)c1cc(-c2ccccc2)nc2ncnn12,-5.22
2,O=C(c1ccsc1)N1C[C@@H]2C[C@@H](c3nnc(C4CC4)o3)O[C@@H]2C1,-31.6
3,N#CC(NC(=O)CCCOc1cccnc1)c1ccccc1Cl (configuration not stated),40.9
4,CN(C)C(=O)N1CCN(C(=O)c2ccc(Cl)c(Cl)c2)C(C)(C)C1,14.1
5,CCc1nc(C2CCCN(C(=O)c3ccc(Cl)cc3)C2)no1 (configuration not stated),23.4
6,CCCS(=O)(=O)N1CCN(c2cc(-n3cnc(C)c3C)ncn2)CC1,27.2
7,CCS(=O)(=O)N1CC[C@H]2C(=O)N(Cc3cccnc3)CCO[C@H]2C1,-7.38
8,Cc1ncccc1NC(=O)[C@@H]1CC[C@@H]2[C@@H](CCN2Cc2cnn(C)c2)O1,0.734
9,CS(=O)(=O)NC1CC(=O)N(c2ccccc2Cl)C1 (configuration not stated),28.7
10,CC(=O)N1CCO[C@@H]2CN(C(=O)c3ccc4ccccc4c3)CC[C@@H]2C1,-57.1
11,CCn1nc(C)c(CNC(=O)c2nnc3ccc(OC)cc3n2)c1C,41.6
12,O=C(c1cnc(-c2cccnc2)nc1)N1CCSCC1,51.9
13,CC1CCN(C(=O)[C@@H]2C[C@@H]3CCN(Cc4nccs4)C[C@H]3O2)CC1,53.9
14,CC(C)C1CCC(N2CCN(CCS(C)(=O)=O)CC2)CC1 (configuration not stated),32.9
15,CN1[C@@H](c2ccccc2)[C@@H](C(=O)NCc2ccncc2)C[C@@]1(C)C(=O)O,39.6
16,CCOc1ccc(C(=O)CCC(=O)NCc2cncn2CC)cc1C,-5.59
17,COc1c(C2CCCN2Cc2csc(C(C)C)n2)c(C)nn1C (configuration not stated),20.1
18,Cc1cc(=O)n(CC(=O)NCC2CCCO2)c(-c2cccc(Cl)c2)n1 (configuration not stated),33.5
19,CCOc1ccc(C(=O)N(C)C)cc1NC(=O)c1ccsc1,-20.7
20,CCCn1ncc(CN(Cc2cccnc2)Cc2ccsc2)c1C,22.9
21,Cc1cnn(CCNCC(=O)NC(c2ccccc2)c2ccccc2)c1,-18.9
22,CCN1CCN(c2ccc(NC(=O)CC(C)C)c(C)c2)CC1,35.7
23,CC(C)Cn1nc(-c2ccc(C(=O)O)cc2)cc1-c1ccc(F)cc1,54.3
24,CC(=O)N1N=C(COc2ccc(C)cc2)OC1c1ccc(N(C)C)cc1 (configuration not stated),11.9
25,COCCOC(=O)N1C[C@@H]2CC[C@H]1CN(C1Cc3ccccc3C1)C2,-55
26,CN(C)c1ccc(C(O)CNS(=O)(=O)C2CC2)cc1 (configuration not stated),38.1

row,SMILES,INHIBITION [%]
1,Cc1ccc(CN(C)C(=O)CN2CCCCC2Cn2cncn2)cc1 (configuration not stated),74.2
2,CCOC(=O)COC1CCN(C(C)=O)CC(=O)N(C)c2ccccc21 (configuration not stated),22.2
3,OCC1(O)CCN(c2ncccc2C(F)(F)F)CC1,24.2
4,CCN(C)Cc1cccc(CNC(=O)NCCc2ccccn2)c1,51
5,Cc1cc(C)n(C2CCN(c3ncnc4c3CCC4)C2)n1 (configuration not stated),36.1
6,Cc1cccc(Nc2nccnc2C2CCCN2CC(=O)N(C)C)n1 (configuration not stated),46.1
7,NC(=O)c1cccc(CS(=O)(=O)CC(O)Cn2cccn2)c1 (configuration not stated),4.41
8,CCC(C#N)NC(=O)CCNC(=O)C(C)(C)C (configuration not stated),-0.991
9,c1ccc(Cc2nc(CNC3CCOC4(CCOCC4)C3)no2)cc1 (configuration not stated),-40.7
10,Cc1cnc(N(C)CCCc2cnn(C)c2)nc1N(C)C,-0.996
11,O=C(NC1CC1)[C@@H]1C[C@@H]2CCN(Cc3ccccc3)C[C@@H]2O1,47.4
12,CCN(Cc1ccc2c(c1)OCCO2)C(=O)Cn1cccnc1=O,37.9
13,Cc1nc(C)n(CC2CCCN2Cc2nnc(-c3ccco3)o2)n1 (configuration not stated),50
14,CN(C)C(=O)c1cc(S(=O)(=O)N2CCCC2Cn2ccnc2)cn1C (configuration not stated),61.5
15,CN(C)S(=O)(=O)c1ccc(-c2nc(C#N)c(NC3CC3)o2)o1,15.4
16,Cc1cccnc1CN1CCN(C(=O)[C@@]23CNC[C@@H]2CN(C)C3)CC1,41.5
17,O=C1NC2(CCN(C(=O)c3ccccc3)CC2)CC1c1cccnc1 (configuration not stated),-8.19
18,CC1CN(C)CCN1C(=O)c1cnc2c(cnn2C2CCCC2)c1 (configuration not stated),31.2
19,CNC(=O)NC(=O)CCN1CCCC1c1nc(C2CCCCC2)co1 (configuration not stated),-11.3
20,Cc1nnsc1C(=O)NCc1nn(C)c2c1COCC2,-2.09
21,CCC(CN1CCCC1)n1cncc1-c1cnn(-c2ccc(F)cc2)c1 (configuration not stated),43.55
22,N#Cc1cccc(NC(=O)N[C@H](CO)c2ccccc2)c1,18.5
23,CCOC(=O)N1CCN(c2nc(NCCCO)c3ccccc3n2)CC1,51.3
24,Cc1nc(CN2CCCN(C(=O)c3cnccn3)CC2)cs1,-16.4
25,CN1CC(C(=O)NCc2ccc(Br)cc2F)CC1=O (configuration not stated),-18.5
26,Cc1ccc(C)c(OCc2cc(C(=O)N(C)CC(O)CO)no2)c1 (configuration not stated),10.4
